Compounds with a hit are over-represented: about 1.6% of the library has one in this group of screens.
KCNQ2 enhance: KCNQ2 (rat) channel potentiation. hit rate 0.54% among 310,000. AID 2239. B-score at 10 µM. CHO-K1 KCNQ2, FluxOR thallium flux fluorescence; active compounds read high;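 active = fluorescence ratio B-score at least 3 SD of library B-scores, with initial fluorescence B-score within 3 of them, cut at about 5.3 in these data; same plate scores as AID 2156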;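 note: B-score of peak minus minimum over baseline fluorescence ratio after K+ and Tl+ stimulus; positive B-score means potentiation of KCNQ2 with more thallium influx and brighter signal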
KCNQ2 block: blocks the rat KCNQ2 potassium channel. B-score at 10 µM. CHO-K1 KCNQ2, FluxOR thallium flux, 20 min; active compounds read low. hit rate 1.1% among 310,000. AID 2156;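 active = fluorescence ratio B-score at most minus 3 library SDs, with starting brightness B-score within 2 library SDs, cut at about -5.5 in these data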
Active calls of the source: *; i = inactive; . = no result shown.

SMILES | KCNQ2 enhance | KCNQ2 block
c1ccc2c(c1)CCCN2Cc1nnnn1C1CCCC1 | . | i
CCOc1cccc(NC(=O)C2CC(=O)N(C)C(=Nc3ccccc3)S2)c1 (centres undefined) | 0.08 | i
O=C(O)c1cc(S(=O)(=O)Nc2ccccc2Cc2ccccc2)ccc1Cl | -8.1 | -8.1*
CC(C)[C@H]1CN=C2N(CCNC(=O)CCC3CCCCC3)[C@H](Cc3ccc(O)cc3)CN21 | . | i
CC(C)CC(=O)Nc1ccc2c3c(cccc13)CC2 | 26* | i
Cc1ccc(CN=c2c([N+](=O)[O-])nn(-c3cccc(Cl)c3)n2O)cc1 | . | i
CN1CCN(C(=O)C23CCC(C)(C(=O)C2Br)C3(C)C)CC1 (centres undefined) | 0.14 | i
NC(=O)CSc1nnc(-c2ccccn2)n1Cc1ccco1 | . | i
CC(=O)OC[C@H]1O[C@@H](O/N=C(\C)CCN2CCCCc3nc(C)c(C)cc32)[C@H](OC(C)=O)[C@@H](OC(C)=O)[C@@H]1OC(C)=O | 0.09 | i
COc1ccc(CCNC(=O)CSc2ccccn2)cc1OC | 0.58 | i
O=C(CSC1CCCCC1)Nc1ccccc1Br | 6.9* | i
Cc1cc(C)cc(OCC(=O)Nc2ccccc2N2CCCCC2)c1 | . | i
Cc1ccccc1NC(=O)C1C2/C=C\CCCCC21 (centres undefined) | 5.4* | i
Cc1ccc(N(CC2CO2)S(=O)(=O)c2ccc([N+](=O)[O-])cc2)cc1 (centres undefined) | -6.8 | -6.8*
S=c1[nH]c(-c2ccc(Cl)cc2)cs1 | 19* | i
CC1CCCCN1C(=O)CSc1nc(-c2ccccc2)cc(=O)[nH]1 (centres undefined) | 0.32 | i
O=C(COc1cccnc1[N+](=O)[O-])N1CCN(S(=O)(=O)c2ccccc2)CC1 | . | i
O=C(O)c1ccc2nc(-c3ccco3)c(-c3ccco3)nc2c1 | . | i
COc1cc(C2=NOC(C(=O)N3CCN(c4ccc(F)cc4)CC3)C2)cc(OC)c1OC (centres undefined) | . | i
Cc1ccc(Cl)cc1N1CCN(C(=O)c2ccc(CN3CCOCC3)cc2)CC1 | 0.01 | i
Cc1ccc(C(C(=O)NC(C)(C)C)N(Cc2ccco2)C(=O)CCC(=O)Nc2ccccn2)cc1 (centres undefined) | . | i
Fc1cccc(-n2cc(-c3ccccc3)c3c(=S)nc[nH]c32)c1 | 2.8 | i
COc1ccc(C(OCC(O)CNCCc2ccc(S(N)(=O)=O)cc2)c2ccc(OC)cc2)cc1 (centres undefined) | 0.06 | i
O=S(=O)(NC1CCCCC1Oc1ccccc1)c1ccc(Cl)cc1 (centres undefined) | . | i
COc1ccc(CNC(=S)NCc2ccc(F)cc2)cc1 | . | i
SMILES | KCNQ2 enhance | KCNQ2 block
CO/C=C\C=C/c1nnn(-c2ccc(Cl)cc2)n1 | -6.9 | -6.9*
Cc1ccc(C(C)C)c(OCC(=O)NC(=S)Nc2ccccc2N2CCOCC2)c1 | -6.5 | -6.5*
COc1ccccc1CNC(=O)c1csc2c1CCCC2 | -6.5 | -6.5*
O=C(CSC(=S)N1CCCCC1)N1N=CCC1c1ccccc1 (centres undefined) | . | i
CC1(CCC(=O)N2CCCC(N3CCN(c4cccc(C(F)(F)F)c4)CC3)C2)CC1 (centres undefined) | . | i
O=C(CN1C(=O)C2CC=CCC2C1=O)Nc1nc2ccc(F)cc2s1 (centres undefined) | -6.7 | -6.7*
COc1ccnc2c1c(=O)n(Cc1ccc(Cl)cc1Cl)c(=O)n2C | -5.9 | -5.9*
COc1ccc(NC(=S)NCCc2ccccc2)c(C)c1 | . | i
O=C(N1CCN(c2cccc(Cl)c2)CC1)C1(S(=O)(=O)c2ccc(Cl)cc2)CC1 | . | i
O=C(CCC(=O)c1cccs1)NCc1cccc(C(F)(F)F)c1 | -6.4 | -6.4*
CC1(C)CC(n2c(NCCO)nc3c(c2=O)C2(CCCC2)Cc2ccccc2-3)CCO1 (centres undefined) | . | i
COC(=O)CCC(=O)Nc1cccc2ccccc12 | 0.28 | i
CCOC(=O)CNc1c(-c2ccc(O)cc2)nc2ccccn12 | . | i
COc1ccc(C(c2nnnn2Cc2ccccc2)N2CCN(c3nc4ccccc4s3)CC2)cc1OC (centres undefined) | . | i
Nc1nc(NCc2ccc(Cl)cc2)nc(NCCO)c1[N+](=O)[O-] | 1.2 | i
CN1CCN(C(=O)c2ccccc2NC(=O)c2ccc(C(C)(C)C)cc2)CC1 | . | i
O=C(Cc1ccccc1)NC1CCSc2ccccc21 (centres undefined) | -5.8 | -5.8*
Cc1nn(C)c(Cl)c1/C=N/OC(=O)c1ccc(F)cc1 | . | i
Clc1ccc(SCc2csc(N3CCOCC3)n2)cc1 | 0.62 | i
NC(=O)CSCc1cccc(Br)c1 | . | i
C=CCn1c(C)cc(C(=O)CSc2nc3ccccc3[nH]2)c1C | -7.5 | -7.5*
CN(CCOc1ccc(Br)cc1)C(=O)CNC(=O)c1ccc2ccccc2c1 | -6.5 | -6.5*
CC(CC(=O)NC(C)c1ccc2c(c1)OCCO2)c1ccccc1 (centres undefined) | 9.3* | i
CCN1C(=O)CC(C(=O)Nc2ccc(F)cc2)SC1=Nc1ccc2c(c1)OCO2 (centres undefined) | 0.45 | i
O=C(Cc1ccccc1)NCCSCc1ccc(Cl)cc1 | 1.4 | i
SMILES | KCNQ2 enhance | KCNQ2 block
COc1cccc(C2(c3cccc(OC)c3)CC2C(=O)Nc2ccc(F)cc2)c1 (centres undefined) | . | i
S=C(NCc1cccnc1)Nc1ccc(Oc2ccccc2)cc1 | 0.02 | i
COc1cccc(NC(=O)CN(C)C(=O)c2cccc(S(=O)(=O)N3CCN(c4ccccc4)CC3)c2)c1 | 0.05 | i
COc1ccc(C2CC(c3ccccc3)Nc3nc(NC(=O)c4ccco4)nn32)cc1 (centres undefined) | 0.64 | i
CCOC(=O)Cn1nnc2c(sc3nc4c(c(-c5ccc(Cl)cc5)c32)CCC4)c1=O | -6.7 | -6.7*
CC1Cc2ccccc2N1C(=O)COC(=O)c1cc(Br)ccc1O (centres undefined) | . | i
COc1ccccc1COCC(O)CNCCc1ccc(C(F)(F)F)cc1 (centres undefined) | . | i
O=C(NNC(=S)Nc1ccccc1C(F)(F)F)c1ccc(Br)o1 | 0.04 | i
Cc1noc2ncnc(N3CCCCC3)c12 | 0.02 | i
CCOc1cc(C(=O)CSc2nnc(CNc3ccc(Cl)cc3)o2)ccc1NC(=O)CC | 6.2* | i
CCOCCCNC(=S)N1CCN(CC)CC1 | . | i
Clc1ccccc1-c1nnc2n1-c1ccccc1SC2 | . | i
CCSC1(SCC)N=C(N)C2(C#N)C(c3ccc(F)cc3)C12C#N (centres undefined) | -5.9 | -5.9*
COc1ccc(CCN(Cc2cc3ccc(C)cc3[nH]c2=O)C(C)=O)cc1OC | . | i
Cc1cccc(CSC2=NN3CCCC(=O)N=C3S2)c1 | 1.3 | i
O=C(Nc1cccc(Cl)c1)N(CCN1CCOCC1)Cc1cccc(Cl)c1 | -7.3 | -7.3*
OCCNCc1cc(Br)ccc1OCc1ccc(Cl)cc1 | 0.2 | i
Cc1ccc(CN2CCN(/N=C/c3cccn3C)CC2)c(C)c1 | . | i
